Test results taken from PubChem BioAssay AID488969 (Vanderbilt High Throughput Screening Facility, 2010).
Over roughly 110,000 compounds, “z-score” has its median near -0.1; the highest 2% begin near 2. The sample holds the highest values, similar compounds and a random draw of the others, so the mix is not that of the screen. Activity calls are given as the source filed them.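 How the source made its calls: active means z-score in the third read window above 3 or below -3; inactive means the rest.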

target: Metabotropic glutamate receptor 8 (Rattus norvegicus) (UniProt P70579); assay: rat mGluR8 modulators via GIRK flux, primary screen, cell-based, thallium flux, HTS (AID 488969); settings: HEK293 rat mGluR8, GIRK (G protein-gated inwardly rectifying potassium channel) thallium flux, FluoZin2; at 10 µM; stronger effect = higher value; submaximal glutamate (EC20) added with thallium
Sequence (P70579 whole entry, looked up): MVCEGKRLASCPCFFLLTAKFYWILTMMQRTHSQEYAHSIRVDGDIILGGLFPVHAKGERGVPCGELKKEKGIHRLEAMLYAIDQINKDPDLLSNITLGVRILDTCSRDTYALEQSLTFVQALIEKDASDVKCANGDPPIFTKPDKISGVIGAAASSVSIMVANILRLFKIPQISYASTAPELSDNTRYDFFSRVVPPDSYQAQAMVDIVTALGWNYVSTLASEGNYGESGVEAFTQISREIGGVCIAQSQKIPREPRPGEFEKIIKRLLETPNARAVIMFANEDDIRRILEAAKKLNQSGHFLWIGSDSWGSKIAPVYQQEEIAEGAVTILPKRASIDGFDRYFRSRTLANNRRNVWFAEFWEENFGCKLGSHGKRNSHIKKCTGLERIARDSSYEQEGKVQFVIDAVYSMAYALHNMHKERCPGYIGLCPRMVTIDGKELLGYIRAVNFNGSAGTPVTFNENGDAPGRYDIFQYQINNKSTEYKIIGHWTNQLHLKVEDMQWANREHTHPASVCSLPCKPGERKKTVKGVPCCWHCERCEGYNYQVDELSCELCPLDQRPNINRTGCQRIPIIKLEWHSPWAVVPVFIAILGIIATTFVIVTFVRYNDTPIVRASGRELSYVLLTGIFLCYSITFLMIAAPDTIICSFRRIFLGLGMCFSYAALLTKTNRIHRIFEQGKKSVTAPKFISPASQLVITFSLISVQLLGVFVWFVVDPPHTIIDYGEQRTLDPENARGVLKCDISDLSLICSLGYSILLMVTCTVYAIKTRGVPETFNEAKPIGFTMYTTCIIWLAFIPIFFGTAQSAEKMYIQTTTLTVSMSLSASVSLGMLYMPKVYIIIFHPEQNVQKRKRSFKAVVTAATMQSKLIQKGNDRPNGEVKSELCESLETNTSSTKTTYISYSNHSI

| Structure (SMILES) | z-score |
| --- | --- |
| COC(=O)/C(=C/Nc1cccc2ccccc12)[N+](=O)[O-] | -0.204 |
| CC1(C)CN=C(N2CCN(c3ncnc4sc5c(c34)CCCC5)CC2)S1 | 5.02 (active) |
| CC(C)NC(=O)c1nc2ccccc2s1 | 3.05 (active) |
| Cc1ccc(S(=O)(=O)N2CCN(S(=O)(=O)c3ccc(C)cc3)C2)cc1 | -0.481 |
| Cc1ccc(OCC(=O)Nc2oc(-c3ccccc3)c(-c3ccccc3)c2C#N)cc1 | -0.212 |
| Clc1cccc2c1Sc1ccccc1CC2N1CCNCC1 (stereo not drawn) | 0.386 |
| O=C(NCc1ccco1)C1CCN(c2ccc(N3CCOCC3)nn2)CC1 | 0.321 |
| CCOC(=O)c1c(-c2ccc(C)o2)csc1NC(=O)COC(=O)c1cccs1 | 0.191 |
| S=c1[nH]nc(-c2ccccn2)n1/N=C/c1ccc(Br)s1 | 5.6 (active) |
| COC(=O)c1cc(OC)c(OC)cc1NC(=O)Nc1ccc(OC)cc1OC | 3.48 (active) |
| CC(C)(C)c1ccc(C(=O)NCc2cccnc2)cc1 | 0.116 |
| O=C(Nc1nccs1)C1CCCN1S(=O)(=O)c1ccc(Cl)cc1 (stereo not drawn) | 0.437 |
| O=C(CSc1ccccn1)N1CCN(c2ccccc2)CC1 | 0.0291 |
| Cc1noc(C)c1CSc1ccccc1C(=O)Nc1nccs1 | 0.618 |
| CCS(=O)(=O)c1nc2ccccc2n1CC(=O)N1CCOCC1 | 0.0592 |
| Cn1c(=O)c2c(nc(NCCO)n2C)n(C)c1=O | 0.204 |
| O=C(Nc1ccccc1N1CCCC1)c1ccco1 | -0.0103 |
| O=C1CSC(=S)N1CC1CCCO1 (stereo not drawn) | -0.08 |
| COc1nc(N/N=C/c2ccc(-c3ccccc3[N+](=O)[O-])o2)nc(N2CCOCC2)n1 | -0.309 |
| Cc1ccc(NC(=O)/C(C#N)=C/c2cc(C)n(-c3ccc(N4CCOCC4)c([N+](=O)[O-])c3)c2C)c(C)c1 | -0.136 |
| O=C(Nc1ccc2c(c1)OCCO2)C1CCN(c2cnccn2)CC1 | 2.51 |
| O=C(NC1CCCCC1)c1ccccc1-c1ccccc1 | -0.176 |
| Cn1c(=O)c2c(nc(CN3CCc4ccccc4C3)n2Cc2ccccc2)n(C)c1=O | -0.932 |
| COCC(=O)Nc1nc2ccc(C)cc2s1 | 0.0888 |
| O=C(c1cncc(Br)c1)N1CCCc2ccccc21 | 0.0197 |
| CC(NC(=O)COc1ccccc1)C1COc2ccccc2O1 (stereo not drawn) | -0.67 |
| COc1cc2c(=O)n(CCCN3CCOCC3)c(=S)[nH]c2c(OC)c1OC | 2.07 |

| Structure (SMILES) | z-score |
| --- | --- |
| Cc1nnc(NC(=O)c2ccco2)s1 | 3.93 (active) |
| CC(C)C(NC(=O)C1CCCCC1)C(=O)Nc1ccncc1 (stereo not drawn) | 0.244 |
| COc1cc(-c2nc(-c3ccc(Br)o3)no2)cc(OC)c1OC | -0.294 |
| O=C(NNC(=O)c1sccc1-n1cccc1)c1ccc(Cl)cc1 | 3.06 (active) |
| O=C(OCc1nc2ccccc2s1)C1CCN(S(=O)(=O)c2cccs2)CC1 | 0.023 |
| COc1ccccc1CNC(=O)/C=C/c1cc2c(cc1Br)OCO2 | -0.0108 |
| COCCn1c(=S)[nH]c2cc(C(=O)N3CCN(c4ccccc4OC)CC3)ccc2c1=O | -0.495 |
| O=C(Cc1ccccc1)N/N=C/c1cccn1-c1ccc([N+](=O)[O-])cc1 | 3.83 (active) |
| Cc1nc(Nc2ccc(F)cc2)[nH]c(=O)c1CCC(C)C | -0.00139 |
| COc1ccc(CNC(=O)Cc2c(C(=O)O)[nH]c3ccccc23)cc1 | -0.136 |
| Cc1cc(C)c(S(C)(=O)=O)c(Oc2ccccc2C)n1 | -0.0363 |
| Cc1occc1C(=O)N=Nc1c(O)[nH]c2ccc(Br)cc12 | -0.135 |
| O=c1c2ccccc2[nH]c(=S)n1CCCN1CCOCC1 | 0.0674 |
| O=C(Oc1ccc(Cl)c2cccnc12)c1cccc([N+](=O)[O-])c1 | 0.0891 |
| O=C(Nc1nc(=S)ss1)c1ccc(Cl)cc1Cl | 4.46 (active) |
| O=C(CSc1cn(Cc2ccccc2)c2ccccc12)Nc1nccs1 | -0.121 |
| CN(C)C(=O)N1CCCC(C(=O)NCc2ccccc2)C1 (stereo not drawn) | -0.341 |
| CCOC(=O)Cn1c(=N)n(CCOc2ccc3ccccc3c2)c2ccccc21 | 1.25 |
| CC1CCCC(NC(=S)Nc2ccc(SC(F)F)cc2)C1C (stereo not drawn) | 4.36 (active) |
| CC(C)OC(=O)c1c(NC(=O)c2ccco2)sc2c1CCCCC2 | -0.501 |
| Cc1cccc(C(C)C)c1NC(=O)c1ccc(CN(c2ccccc2)S(=O)(=O)c2ccccc2)cc1 | -0.0858 |
| CNC(=S)NNC(=O)COc1ccccc1C | -0.0807 |
| CCn1c(-c2cccs2)nc2ccccc21 | -0.122 |
| Cn1c(=O)c(NCCO)c2c3c(cccc31)C(=O)c1ccccc1-2 | -2.23 |
| CCn1c(-c2csc3c2CCC(C)C3)n[nH]c1=S (stereo not drawn) | 1.49 |
| CSc1cccc(NC(=O)CN(c2cc(C)ccc2C)S(C)(=O)=O)c1 | 1.11 |
